Among the data in PubChem BioAssay AID1900 (Broad Institute, 2009) are activity change, negative = inhibition values, retold here.

The structures appear in SMILES notation. Screen size: about 3,200 compounds; about 2,900 (91%) were called active.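 How the source made its calls: active means fitted half-maximal effect concentration at most a set number of log units above the top dose; inactive means fitted half-maximal concentration further above the top dose.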 So high a share suggests a set chosen from earlier hits. Some of the results follow. Potency and affinity values are given separately.

The nature of the assay: Streptococcus pyogenes SK(-)GAS viability under kanamycin – luminescence, BacTiterGlo, confirmation, counter-screen for streptokinase expression inhibitor project, dose response (AID 1900). Particulars: 6 h; at 15 µM (top of the series).
As for `CC(C)(C)c1csc(NNC(=O)c2ccc(Br)cc2)n1`, the activity change, negative = inhibition was -78.7% (active).
Consider `COc1cccc2sc(Nc3nnc(-c4ccccc4Cl)o3)nc12`, for which the activity change, negative = inhibition was -41.8% (active).
As to `O=C(Nc1cccc(-c2nc3ccccc3[nH]2)c1)c1ccc(C(=O)Nc2cccc(-c3nc4ccccc4[nH]3)c2)cc1`, the activity change, negative = inhibition was -32.9% (active).
With `FC(F)Oc1ccccc1C1CC(c2ccc(Br)s2)Nc2ncnn21` (configuration not stated), the activity change, negative = inhibition is -52.4% (active).
Under `O=C(Nc1ccccc1Sc1ccccc1)c1ccccc1F` stands -63% (active).
The same measure for `COc1ccccc1N=c1oc2cc(O)ccc2cc1C(N)=O`: -48.9% (active); for `N#C/C(=C\c1ccc(/C=C(/C#N)c2nn(CCO)c(N)c2C#N)cc1)c1nn(CCO)c(N)c1C#N`: -56% (active).
